Screening data (PubChem)
An excerpt weighted towards active compounds, which were near 2.4% of everything screened.
FEN1 inhibitor – qHTS Assay for the Inhibitors of Human Flap endonuclease 1 (FEN1) | P39748 | Recombinant FEN1 flap cleavage, fluorescence, 15 min | Potency, µM (highest dose often 114 µM), hits mostly inhibitors | 390,000 compounds, 0.35% hits; further: nearly all actives have a fitted effect of over 65% in size
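Enzyme 10 nM, 15 min RT preincubation with compound; start with substrate 50 nM final; reads at 0 and 15 min; qHTS titration, four-parameter Hill fit.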
Pol kappa inh-1 – qHTS for Inhibitors of Polymerase Kappa. AID 588579, 2011. 400,000 compounds, 0.53% hits. Potency, µM (series often up to 107 µM), usual class: inhibitors. purified Pol kappa, fluorescent DNA synthesis assay, 10 min. DNA polymerase kappa (Homo sapiens), Q9UBT6
Target sequence (Q9UBT6 whole entry, looked up): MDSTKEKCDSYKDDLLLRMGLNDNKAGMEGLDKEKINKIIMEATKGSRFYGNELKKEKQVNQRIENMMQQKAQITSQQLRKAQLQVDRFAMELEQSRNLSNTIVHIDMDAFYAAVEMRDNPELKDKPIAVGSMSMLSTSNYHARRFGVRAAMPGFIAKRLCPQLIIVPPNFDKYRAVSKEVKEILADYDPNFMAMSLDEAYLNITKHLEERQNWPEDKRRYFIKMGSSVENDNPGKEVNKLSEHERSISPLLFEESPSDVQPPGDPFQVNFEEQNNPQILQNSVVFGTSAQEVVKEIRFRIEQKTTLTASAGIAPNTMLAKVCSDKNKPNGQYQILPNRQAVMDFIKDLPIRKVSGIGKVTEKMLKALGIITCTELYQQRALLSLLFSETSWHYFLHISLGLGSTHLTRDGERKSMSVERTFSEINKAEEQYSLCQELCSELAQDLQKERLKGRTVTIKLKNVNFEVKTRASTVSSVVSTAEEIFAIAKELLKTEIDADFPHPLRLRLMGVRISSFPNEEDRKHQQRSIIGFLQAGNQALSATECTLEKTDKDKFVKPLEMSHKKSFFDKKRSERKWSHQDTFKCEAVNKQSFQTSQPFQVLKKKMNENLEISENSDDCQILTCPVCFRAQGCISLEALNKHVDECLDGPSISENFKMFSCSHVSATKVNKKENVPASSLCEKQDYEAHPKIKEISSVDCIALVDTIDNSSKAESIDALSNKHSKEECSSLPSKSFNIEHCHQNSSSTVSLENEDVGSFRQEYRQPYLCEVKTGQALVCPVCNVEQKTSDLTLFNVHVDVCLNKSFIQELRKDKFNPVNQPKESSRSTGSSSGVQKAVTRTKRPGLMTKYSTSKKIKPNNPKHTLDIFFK
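Enzyme at 10 nM met test compounds for 15 min at room temperature. Substrate addition (50 nM final) began the reaction, which was monitored by fluorescence at 0 and 10 min.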
WRN helicase inh – qHTS for Inhibitors of WRN Helicase | Bifunctional 3'-5' exonuclease/ATP-dependent helicase WRN (Homo sapiens), Q14191 | WRN helicase unwinding, fluorescent forked duplex, kinetic | Potency, µM (highest dose often 114 µM), usual class: inhibitors | 360,000 compounds, 0.46% hits | AID 651768, 2012; further: nearly all actives have a fitted effect of over 55% in size
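WRN at 20 nM final was preincubated with compound for 15 min at room temperature; reaction started with 100 nM forked duplex oligonucleotide carrying fluorophore and quencher plus 2 mM ATP (final). Unwinding followed kinetically by red fluorescence (ex 525/em 598 nm).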
POLB inh – qHTS Assay for Inhibitors of DNA Polymerase Beta; Pol beta primer extension/strand displacement, fluorescence kinetic; 340,000 compounds, 1.3% hits; Potency, µM (titrated, usually from 114 µM), most hits filed as inhibitors; P06746; AID 485314, 2010
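Enzyme-only controls used 10 nM Pol beta; buffer lacking enzyme served as negative control. Compound preincubated 15 min, then 50 nM substrate added; 0 and 10 min reads at room temperature.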
Pol eta inh-1 – qHTS for Inhibitors of Polymerase Eta. AID 588591, 2011. 390,000 compounds, 1.2% hits. DNA polymerase eta (Homo sapiens), Q9Y253. recombinant Pol eta, fluorescent DNA replication assay. Potency, µM (top dose mostly 114 µM), hits mostly inhibitors
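Fluorescent replication assay: 50 nM final substrate added after a 15 min room-temperature compound preincubation with 10 nM enzyme. Signal taken at 0 min and again at 10 min.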
POLI inh – qHTS for Inhibitors of Polymerase Iota; DNA polymerase iota (Homo sapiens), Q9UNA4; Pol iota fluorescent replication assay, 10 min; Potency, µM (highest dose often 115 µM), most hits filed as inhibitors; 390,000 compounds, 1% hits
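Pol iota at 10 nM preincubated 15 min with compounds at room temperature; reaction started with fluorescent substrate, 50 nM final. Fluorescence read kinetically at 0 and 10 min; buffer-only wells as negative control.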
PGK validate – qHTS for inhibitors of Phosphogylcerate Kinase: Hit Validation Screen; shares compounds with Pol kappa inh-1; TbPGK coupled GAPDH assay, Kinase-Glo luminescence; Potency, µM (series often up to 57.5 µM), usual class: inhibitors; 500 compounds, 79% hits; further: nearly all actives have a fitted effect of over 65% in size
Pol iota confirm – qHTS for Inhibitors of Polymerase Iota: Confirmatory Assay for Cherry-picked Compounds | shares compounds with Pol kappa inh-1 | Potency, µM, usual class: inhibitors | 1,500 compounds, 77% hits | AID 720496, 2013 | Pol iota primer extension, TAMRA/BHQ fluorescence
Pol kappa inh-2 – qHTS for Inhibitors of Polymerase Kappa: Confirmatory Assay for Cherry-picked Compounds | shares compounds with Pol eta inh-1 | purified Pol-kappa, fluorescent strand-displacement substrate | Potency, µM, most hits filed as inhibitors | 920 compounds, 76% hits | AID 720501, 2013
Pol eta inh-2 – qHTS for Inhibitors of Polymerase Eta: Confirmatory Assay for Cherry-picked Compounds | shares compounds with Pol eta inh-1 | Pol eta primer extension, TAMRA/BHQ fluorescence, 10 min | Potency, µM, actives largely listed as inhibitors | 2,600 compounds, 64% hits | AID 720502, 2013
Large screens that a line does not name were inactive (follow-up assays come after a bar, where shown). The call rests on the fitted dose curve; in most records, active means well fitted curve in the direction sought with a large enough effect; inconclusive means small, poorly fitted or top-dose-only effect, or another doubt; inactive means no such curve, though single readings can be large; an effect the other way counts as inactive or inconclusive.

CCOc1cc(/C=C2/NC(=S)NC2=O)ccc1OCc1ccc([N+](=O)[O-])cc1	POLB inh inconclusive, Pol eta inh-1 inconclusive, POLI inh inconclusive | Pol iota confirm inconclusive
Cc1ccc(-c2cc(C(=O)NCc3ccco3)c3ccccc3n2)o1	Pol kappa inh-1 79.4µM, WRN helicase inh 56.2µM, POLB inh 17.8µM, Pol eta inh-1 7.94µM, POLI inh inconclusive | Pol iota confirm inconclusive | Pol eta inh-2 inconclusive
c1ccc(C(NCc2cccnc2)(c2ccccc2)c2ccccc2)cc1	FEN1 inhibitor inconclusive (no result: WRN helicase inh, POLB inh, Pol eta inh-1, POLI inh)
COCc1cc(C)nc(OCC(=O)N/N=C/c2ccc(-c3cc([N+](=O)[O-])ccc3C)o2)c1C#N	Pol eta inh-1 inconclusive
Cc1cc(C)c(Nc2cc(S(=O)(=O)O)c(N)c3c2C(=O)c2ccccc2C3=O)c(C)c1	FEN1 inhibitor 56µM, Pol kappa inh-1 inconclusive, WRN helicase inh 56µM, POLB inh 20µM, Pol eta inh-1 18µM, POLI inh inconclusive | PGK validate 29µM | Pol kappa inh-2 34 | Pol eta inh-2 inconclusive
O=C(O)c1cccc(Cn2c(Cl)c(/C=N/NC(=O)c3ccccc3Cl)sc2=O)c1	none
CC(C)c1nc(SCC(=O)Nc2nccs2)c2ccccc2n1	WRN helicase inh inconclusive, POLB inh 25.1µM, Pol eta inh-1 31.6µM, POLI inh inconclusive | Pol iota confirm 53.2 | Pol eta inh-2 75.7
Cc1ccc2nc3sc(C(=O)Nc4ccc(F)cc4)cc3cc2c1	POLB inh 2.51µM, POLI inh inconclusive (no result: WRN helicase inh) | Pol iota confirm 75.2
O=C(N/N=C/c1ccc(F)cc1)c1cc(-c2ccco2)nc2ccccc12	FEN1 inhibitor 79.4µM, Pol kappa inh-1 14.1µM, WRN helicase inh 39.8µM, POLB inh 3.55µM, Pol eta inh-1 1.58µM, POLI inh 7.94µM | PGK validate 8.19µM | Pol iota confirm 7.52 | Pol kappa inh-2 10.6 | Pol eta inh-2 21.3
CCOC(=O)COc1nc(-c2ccc(C)cc2)cc(-c2ccco2)c1C#N	none
CC(=O)/C=C/c1ccccc1Oc1c(F)c(F)nc(F)c1F	POLI inh inconclusive
